Source: PubChem (National Center for Advancing Translational Sciences (NCATS))
This is a sample that favours compounds with a hit; in the whole collection about 21% have one here.
Shiga inhibitor – A qHTS for Small Molecule Inhibitors of Shiga Toxin; 290,000 compounds, 9.2% hits; Vero cells, Shiga toxin protein synthesis inhibition reporter; inhibition, % at 38.7 µM; AID 2315, 2010; in the data active means inhibition mostly above about 28%, no sharp cut-off; inactive means mostly below about 43%; further: 0% is about no effect
Pf growth 96h – Primary qHTS for delayed death inhibitors of the malarial parasite plastid, 96 hour incubation; 320,000 compounds, 6.9% hits; P. falciparum luciferase reporter growth, 96 h; Potency, µM (top dose mostly 28.7 µM), for the others: at the highest dose activity change, negative = inhibition, actives largely listed as inhibitors; further: potency means the concentration at half of the fitted maximal effect; on the % scale 0 is the no-effect control and ±100 the full control effect
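Parasite growth measured via integrated firefly luciferase reporter in P. falciparum. Infected erythrocytes at 2% hematocrit, 0.05% parasitemia final were treated 96 hours at 37 C under 5% CO2, and luminescence was read.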
HCMV antiviral – qHTS Assay for inhibitors of the human cytomegalovirus (HCMV). HFF cells, HCMV-luciferase reporter, 72 h; hits give low values. activity change, negative = inhibition, % at 57.5 µM. 410,000 compounds, 4.5% hits. AID 1259415, 2018; in the data active means activity change below about -60%; inconclusive means no clear call, values can overlap the other calls; inactive means above about -39%; further: on the % scale 0 is the no-effect control and ±100 the full control effect
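After 16 h attachment at 37C, HFF cells received test compound and HCMV-luciferase (1 PFU/cell); reporter luminescence read 72 h later, data normalized against buffer-only and known inhibitor Salinomycin.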
Pf growth 48h – Primary qHTS for delayed death inhibitors of the malarial parasite plastid, 48 hour incubation | 310,000 compounds, 5.9% hits | P. falciparum luciferase growth in erythrocytes, 48 h | Potency, µM (titrated, usually from 28.7 µM), without a hit: at the top dose activity change, negative = inhibition, hits mostly inhibitors; further: potency means the concentration at half of the fitted maximal effect; on the % scale 0 is the no-effect control and ±100 the full control effect
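Compounds are pin-transferred into medium, infected erythrocytes (2% hematocrit, 0.1% parasitemia final) are added, and plates sit one parasite generation at 37 C in 5% CO2. Detection reagent is then added and luminescence measured.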
CHX counter – Cycloheximide Counterscreen for Small Molecule Inhibitors of Shiga Toxin. max response, %. 300,000 compounds, 12% hits. cell reporter, cycloheximide protein synthesis inhibition counterscreen. AID 2314, 2010; in the data active means max response mostly above about 13%, no sharp cut-off; inactive means mostly below about 14%; further: read at 38.3 µM for the half of the compounds with a filed dose; 0% is about no effect
HCV inhibitor – qHTS Assay for Inhibitors of Hepatitis C Virus (HCV); Huh7.5.1 HCVcc-Cre infection, luciferase reporter, 44 h; Potency, µM (titrated, usually from 41.8 µM), for the others: top-dose activity change, negative = inhibition, actives largely listed as inhibitors; 340,000 compounds, 3.4% hits; AID 651820, 2012; further: potency means the concentration at half of the fitted maximal effect; on the % scale 0 is the no-effect control and ±100 the full control effect
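Antiviral activity was scored by luciferase reporter output from cells infected with HCVcc-Cre (~0.5 moi) in presence of compound, 44 h infection period, cells seeded 1,000/well 4 h prior.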
The depositor's hits bear a star; ? = inconclusive; / = no result given; ! = a repeat was not active. Unless noted, the call rests on the fitted dose curve; in most records, active means well fitted inhibition curve with a large enough effect; inconclusive means small, poorly fitted or top-dose-only effect, or another doubt; inactive means no such curve, though single readings can be large or run the other way.

SMILES	Shiga inhibitor	Pf growth 96h	HCMV antiviral	Pf growth 48h	CHX counter	HCV inhibitor
CCCCOC(=O)c1c(N)n(-c2ccc(OC)cc2OC)c2nc3ccccc3nc12	/	/	-12.3	/	/	/
CSc1cccc(NS(=O)(=O)c2ccc3c(c2)oc(=O)n3C)c1	-12.8	11.7µM*	?	/	-6.5	-17.5%
CS(=O)(=O)c1cnc(-c2ccccc2)nc1Oc1ccc(F)cc1	12.9	?	-28.9	13.1µM*	0.6	5.0%
CCOC(=O)c1c(NC(C)=O)sc2c(OC)cccc12	-10.4	104.3%	-21.4	25.1%	4.4	?
COc1cccc(/C=C2\CCC(C3CCCC3)C2=O)c1OC (stereo not drawn)	97.5*	0.7%	-8.6	17.4%	37.6*	19.0%
CN(C)S(=O)(=O)N1CCN(C(=O)N2CCOCC2)CC1	-18.3	/	-100.6*	10.6%	-1.5	11.3%
Cc1ccc(-c2nnc(Nc3cccc(O)c3)c3ccccc23)cc1S(=O)(=O)N1CCCCC1	/	/	-74.3*	/	/	/
Cc1ccc(NC(=O)CN2C(=O)COc3ccc(S(=O)(=O)N4CCCCCC4)cc32)c(C)c1	/	/	-15.5	/	/	/
COc1cc(C#N)ccc1OCC(=O)NCCC1=CCCCC1	/	3.9%	?	-9.6%	/	-8.6%
Cc1ccc(Oc2nnc(-c3ccccc3)c3ccccc23)cc1	-5.6	0.0%	-37.3	-7.9%	-1.1	35.5µM*
COc1cc(/C=C2/SC(=O)NC2=O)ccc1OC(=O)c1ccco1	-5.0	?	62.7	0.8%	-2.8	2.1%
COC(=O)[C@@]12C[C@@H](CC(=O)NCc3cccc4ccccc34)C(=O)N(CCc3ccc(OC)c(OC)c3)C1=CCC(C)(C)C2	/	/	-16.1	/	/	/
Nc1ccccc1-c1ccc(Cl)cc1	/	/	-16.8	/	/	?
Cc1cccc(NC2=NC(C)(C)N=C(N)N2)c1	30.3	-22.8%	-98.2*	0.0059µM*	-2.3	?
CC(C)c1ccc(O)c(=O)cc1	/	/	-32.7	/	/	/
Cc1nc2c(cc1C(=O)N/N=C/c1ccc(O)c(O)c1)c(=O)n(C)c(=O)n2C	-2.2	20.6%	-74.3*	22.2%	-1.6	?
O=C(CCc1c[nH]c2ccccc12)N1CCN(S(=O)(=O)c2ccc([N+](=O)[O-])cc2)CC1	/	/	24.9	/	/	/
Cn1c(CCC(=O)OCC(=O)NCc2ccc3c(c2)OCO3)nc(=O)c2ccccc21	-3.8	-16.0%	-36.4	11.2%	7.5	-1.6%
CC(=NC(C)c1ccccc1)c1c(O)[nH]c(=O)[nH]c1=O (stereo not drawn)	-9.0	?	42.3	-4.2%	-2.0	11.9%
CC1=NN(C(=O)c2csc(C)c2C)C(O)(C(F)(F)F)C1 (stereo not drawn)	47.2*	31.7%	2.0	15.0%	37.3*	1.6%
COCCN(C(=O)COC(=O)c1c(-c2ccccc2)noc1C)c1c(N)n(Cc2ccccc2)c(=O)[nH]c1=O	-7.1	11.7µM*	16.1	?	-1.0	?
O=c1c(-c2ccc(Br)cc2)[n+]([O-])c2ccccc2n1OCc1ccccc1	18.7	9.5%	?	11.7%	-2.9	15.4%
Cc1noc(C)c1S(=O)(=O)Nc1ccc2c(c1)C(=O)N([C@H](C)CO)C[C@H](C)[C@@H](CN(C)C(=O)NC1CCCCC1)O2	/	/	23.0	/	/	39.8%
COCCC(=O)N1CCC(Oc2ccc(C(=O)NCCC3=CCCCC3)cc2)CC1	28.7	?	-25.8	-8.3%	19.2*	-17.7%
COc1ccccc1NC(=O)Cn1nc(Cc2cccnc2)c2ccccc2c1=O	-13.7	-20.0%	28.9	-16.7%	-1.5	-9.7%
SMILES	Shiga inhibitor	Pf growth 96h	HCMV antiviral	Pf growth 48h	CHX counter	HCV inhibitor
Clc1cccc(N2CCNCC2)c1	/	13.5µM*!	10.1	?	/	7.4%
COc1ccccc1NC(=O)C(C)OC(=O)CC1CCCCC1 (stereo not drawn)	/	?	-4.4	13.1µM*	/	4.5%
Cn1cccc1C(=O)NC1CCCCCC1	/	243.5%	43.8	321.0%	/	-0.5%
COc1ccc(NS(=O)(=O)c2ccc3c(c2)oc(=O)n3C)c(OC)c1	-0.9	4.4%	-6.0	/	-2.9	-5.9%
COc1ccc(-n2c(SCC(=O)Nc3nccs3)nnc2-c2ccoc2C)cc1	-12.4	?	9.7	/	-7.3	-19.1%
Cc1ccc(-c2nnc(SCC(=O)N3CCc4ccccc43)o2)cc1	/	/	0.5	/	/	/
CC(C)c1cc(NC(=O)CCl)on1	10.0	?	-11.1	3.29µM*	-1.2	-1.9%
O=[N+]([O-])c1ccc(Oc2ncccn2)cc1	/	/	23.9	/	/	7.7%
COc1ccc(-c2nnc(SCC(=O)N3CCCC3)o2)cc1	66.6*	-18.0%	41.4	83.3%	32.5*	3.8%
COC(=O)c1cccc(C23CC4(C2)[C@H](CN(C)[C@@H]4c2ccccc2)C3c2ccccc2)c1 (stereo partly drawn)	-7.2	?	19.5	11.7µM*	10.5	12.3%
COc1cccc(CNC(=O)[C@H]2[C@H](CO)[C@H]3Cn4c(cccc4=O)[C@@H]2N3C(=O)C2CC2)c1	/	/	-19.7	/	/	/
Cc1ccc(-n2ncc3c2ncn2c(C)nnc32)cc1C	62.9*	?	-66.8*	161.0%	29.5*	1.0%
COc1ccc(C2c3[nH]c4ccccc4c3C[C@H]3C(=O)N(c4ccccc4C(=O)N4CCC(C(=O)O)CC4)C(=O)N23)cc1 (stereo partly drawn)	-0.8	?	-11.3	11.7µM*	-2.6	-66.5%
CCCCOc1ccc(N2C(=O)CC(NCc3ccncc3)C2=O)cc1 (stereo not drawn)	-7.7	-9.0%	15.2	34.8%	-1.8	8.3%
COc1nc(NCc2cccnc2)nc(OC)n1	32.9	?	-11.5	1.3%	10.9	11.2%
c1ccc(CCc2ccccc2-c2nc(-c3cccnc3)no2)cc1	-9.0	?	-21.7	13.1µM*	3.5	7.08µM*
Cc1ccc(NC(=O)c2cc(N3C(=O)C=CC3=O)ccc2N2CCOCC2)cc1	15.2	4.2%	?	-2.4%	8.1	10µM*
COC(=O)c1sc(-c2ccc(C(C)(C)C)cc2)cc1NC(=O)COCC(=O)O	43.7*	-17.8%	68.3	?	20.5*	14.4%
Cc1ccc(CNC(=O)C2CCCN(c3ncnc4onc(-c5ccc(F)cc5)c34)C2)cc1 (stereo not drawn)	/	/	1.5	/	/	/
C=CCN(CC=C)c1nc2ccccc2nc1C(C#N)C(=O)OCCOC (stereo not drawn)	-7.1	6.57µM*	?	10.4µM*	1.7	?
NC(=O)C1CCN(C(=O)C(=O)c2cn(CC(=O)N3CCCCCC3)c3ccccc23)CC1	-3.1	?	11.1	?	9.7	8.8%
